# Test results from paper PMC7862700, “An all-to-all approach to the identification of sequence-specific readers for epigenetic DNA modifications on cytosine”.
# How the values were obtained:
# Test in all cases: DAPPL (digital affinity profiling via proximity ligation, sequencing); 10 mM Tris-HCl pH 7.5, 50 mM NaCl, 1 mM DTT, 4% glycerol, room temperature, 30 min; GST-TFs on glutathione beads, 16-mer random dsDNA library, 0.1% formaldehyde crosslink after washing; high values mean tight binding
# FEV = target: T1, FEV (Homo sapiens, UniProt Q99581 1-238); conditions: protein: recombinant; tags: N-terminal GST; dsDNA, one strand shown
# T1 sequence: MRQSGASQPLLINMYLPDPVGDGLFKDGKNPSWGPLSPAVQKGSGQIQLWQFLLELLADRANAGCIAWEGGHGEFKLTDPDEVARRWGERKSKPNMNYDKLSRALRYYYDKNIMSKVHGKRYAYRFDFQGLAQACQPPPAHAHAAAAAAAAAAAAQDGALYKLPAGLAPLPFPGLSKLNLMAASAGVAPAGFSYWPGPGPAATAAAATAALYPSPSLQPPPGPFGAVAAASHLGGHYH
# Outline: (§1)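 In yeast, human transcription factors were expressed with a GST fusion, then pulled down on glutathione beads and given DNA barcodes. Pooled with a tag-only sample, they were exposed to 200 nmole of a 16-mer random double-stranded DNA library (Tris/NaCl/DTT/glycerol buffer, room temperature, 30 min), washed, crosslinked with 0.1% formaldehyde, proximity-ligated using BsaI/T4 ligase for 1 h at 37 °C, PCR-amplified and read on an Illumina NextSeq500. Each hexamer's frequency of reads for a factor, divided by the matching frequency for the tag-only sample, gives the binding signal.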
# ELF5 = target: T2, ELF5 (Homo sapiens, UniProt Q9UKW6-2 1-255); conditions: protein: recombinant; tags: N-terminal GST; dsDNA, one strand shown
# T2 sequence: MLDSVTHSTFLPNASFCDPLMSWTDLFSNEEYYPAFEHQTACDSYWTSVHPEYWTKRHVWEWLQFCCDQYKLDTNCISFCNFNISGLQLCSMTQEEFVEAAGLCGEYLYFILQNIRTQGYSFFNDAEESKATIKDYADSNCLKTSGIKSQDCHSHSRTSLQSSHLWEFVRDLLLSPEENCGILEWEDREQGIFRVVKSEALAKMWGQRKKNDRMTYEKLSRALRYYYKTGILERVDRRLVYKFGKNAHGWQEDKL
# Outline: as §1
# FLI1 = target: T3, FLI1 (Homo sapiens, UniProt Q01543 1-452); conditions: protein: recombinant; tags: N-terminal GST; dsDNA, one strand shown
# T3 sequence: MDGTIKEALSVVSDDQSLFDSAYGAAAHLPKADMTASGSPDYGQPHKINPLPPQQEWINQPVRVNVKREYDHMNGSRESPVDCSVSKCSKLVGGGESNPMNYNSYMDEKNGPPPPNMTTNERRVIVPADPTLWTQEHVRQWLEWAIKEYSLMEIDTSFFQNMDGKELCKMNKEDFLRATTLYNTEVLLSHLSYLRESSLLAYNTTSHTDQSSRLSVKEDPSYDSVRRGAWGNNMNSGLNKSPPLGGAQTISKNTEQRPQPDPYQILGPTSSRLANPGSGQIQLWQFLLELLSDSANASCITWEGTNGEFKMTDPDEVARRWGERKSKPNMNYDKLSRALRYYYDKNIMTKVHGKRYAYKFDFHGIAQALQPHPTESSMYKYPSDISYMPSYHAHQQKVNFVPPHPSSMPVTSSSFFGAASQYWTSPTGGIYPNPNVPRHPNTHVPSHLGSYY
# Outline: as §1
# CRX = CRX (Homo sapiens, UniProt O43186 1-299); conditions: protein: recombinant; tags: N-terminal GST; dsDNA, one strand shown
# Outline: as §1
# SPI1 = SPI1 (Homo sapiens, UniProt P17947 1-270); conditions: protein: recombinant; tags: N-terminal GST; dsDNA, one strand shown
# Outline: as §1
# ETV2 = target: T4, ETV2 (Homo sapiens, UniProt O00321 1-342); conditions: protein: recombinant; tags: N-terminal GST; dsDNA, one strand shown
# T4 sequence: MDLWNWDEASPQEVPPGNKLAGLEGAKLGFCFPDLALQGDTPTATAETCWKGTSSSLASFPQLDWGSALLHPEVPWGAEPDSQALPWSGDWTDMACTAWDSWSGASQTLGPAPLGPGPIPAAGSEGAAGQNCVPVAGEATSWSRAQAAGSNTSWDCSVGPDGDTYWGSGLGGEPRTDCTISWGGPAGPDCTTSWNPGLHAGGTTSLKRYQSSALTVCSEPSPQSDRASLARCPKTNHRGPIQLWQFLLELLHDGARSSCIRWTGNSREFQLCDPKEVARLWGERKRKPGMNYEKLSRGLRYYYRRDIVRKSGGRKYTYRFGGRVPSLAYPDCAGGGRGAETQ
# Outline: as §1
# HSF1 = HSF1 (Homo sapiens, UniProt Q00613 1-529); conditions: protein: recombinant; tags: N-terminal GST; chain copies: 3; dsDNA, one strand shown
# Outline: as §1
# Chain of CRX (O43186 whole entry): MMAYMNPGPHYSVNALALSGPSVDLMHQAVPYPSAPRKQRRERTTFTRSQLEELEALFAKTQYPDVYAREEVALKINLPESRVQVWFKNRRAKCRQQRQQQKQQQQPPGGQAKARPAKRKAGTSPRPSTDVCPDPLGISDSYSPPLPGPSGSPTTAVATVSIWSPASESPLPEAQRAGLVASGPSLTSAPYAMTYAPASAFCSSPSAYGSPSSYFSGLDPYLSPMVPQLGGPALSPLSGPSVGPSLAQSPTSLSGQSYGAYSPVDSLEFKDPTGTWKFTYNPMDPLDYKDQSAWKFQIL
# Chain of HSF1 (Q00613 whole entry): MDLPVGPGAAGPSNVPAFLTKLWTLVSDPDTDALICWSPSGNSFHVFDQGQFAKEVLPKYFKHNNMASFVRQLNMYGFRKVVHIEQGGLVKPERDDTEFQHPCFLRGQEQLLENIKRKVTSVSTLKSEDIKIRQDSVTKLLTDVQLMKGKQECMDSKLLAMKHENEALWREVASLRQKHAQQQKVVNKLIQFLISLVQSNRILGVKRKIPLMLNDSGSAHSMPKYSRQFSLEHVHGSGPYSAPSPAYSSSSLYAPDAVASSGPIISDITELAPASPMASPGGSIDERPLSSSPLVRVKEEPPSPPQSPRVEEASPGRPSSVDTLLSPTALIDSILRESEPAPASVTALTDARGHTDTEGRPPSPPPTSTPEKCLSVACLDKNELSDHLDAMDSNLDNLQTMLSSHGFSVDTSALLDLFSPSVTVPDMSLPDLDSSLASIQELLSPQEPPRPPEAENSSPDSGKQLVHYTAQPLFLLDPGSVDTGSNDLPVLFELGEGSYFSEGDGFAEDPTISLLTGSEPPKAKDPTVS
sequence,measurement,setting,value
GACCGG,binding signal,FEV,"2.09 fold enrichment (6-mer frequency, TF over GST control)"
same,binding signal,ELF5,"1.08 fold enrichment (6-mer frequency, TF over GST control)"
CTGTAG,binding signal,ELF5,"1.01 fold enrichment (6-mer frequency, TF over GST control)"
CCAAGT,binding signal,FLI1,"1.02 fold enrichment (6-mer frequency, TF over GST control)"
TATGAG,binding signal,CRX,"1.1 fold enrichment (6-mer frequency, TF over GST control)"
CCACCG,binding signal,SPI1,"1.04 fold enrichment (6-mer frequency, TF over GST control)"
same,binding signal,FEV,"1.26 fold enrichment (6-mer frequency, TF over GST control)"
same,binding signal,ELF5,"1.02 fold enrichment (6-mer frequency, TF over GST control)"
GGATAC,binding signal,ETV2,"1.01 fold enrichment (6-mer frequency, TF over GST control)"
same,binding signal,ELF5,"1.02 fold enrichment (6-mer frequency, TF over GST control)"
GTTGGT,binding signal,SPI1,"1.02 fold enrichment (6-mer frequency, TF over GST control)"
CATAGT,binding signal,ELF5,"1 fold enrichment (6-mer frequency, TF over GST control)"
AACGCA,binding signal,SPI1,"1.06 fold enrichment (6-mer frequency, TF over GST control)"
same,binding signal,FEV,"1.11 fold enrichment (6-mer frequency, TF over GST control)"
same,binding signal,ETV2,"1.1 fold enrichment (6-mer frequency, TF over GST control)"
same,binding signal,ELF5,"1.04 fold enrichment (6-mer frequency, TF over GST control)"
AAACAG,binding signal,SPI1,"1.13 fold enrichment (6-mer frequency, TF over GST control)"
same,binding signal,ELF5,"1.03 fold enrichment (6-mer frequency, TF over GST control)"
GTGCCT,binding signal,SPI1,"1.15 fold enrichment (6-mer frequency, TF over GST control)"
same,binding signal,ETV2,"1.22 fold enrichment (6-mer frequency, TF over GST control)"
GCCGGA,binding signal,FEV,"1.59 fold enrichment (6-mer frequency, TF over GST control)"
same,binding signal,ELF5,"1.05 fold enrichment (6-mer frequency, TF over GST control)"
TAGGCC,binding signal,FEV,"1.05 fold enrichment (6-mer frequency, TF over GST control)"
same,binding signal,CRX,"1.21 fold enrichment (6-mer frequency, TF over GST control)"
AACTGT,binding signal,ETV2,"1.15 fold enrichment (6-mer frequency, TF over GST control)"
AGTCCT,binding signal,SPI1,"1.2 fold enrichment (6-mer frequency, TF over GST control)"
same,binding signal,ETV2,"1.02 fold enrichment (6-mer frequency, TF over GST control)"
same,binding signal,ELF5,"1.17 fold enrichment (6-mer frequency, TF over GST control)"
CATAGC,binding signal,ETV2,"1.06 fold enrichment (6-mer frequency, TF over GST control)"
ATAGGG,binding signal,SPI1,"1.19 fold enrichment (6-mer frequency, TF over GST control)"
same,binding signal,ETV2,"1.08 fold enrichment (6-mer frequency, TF over GST control)"
same,binding signal,ELF5,"1.02 fold enrichment (6-mer frequency, TF over GST control)"
ATCCGT,binding signal,FEV,"1.1 fold enrichment (6-mer frequency, TF over GST control)"
same,binding signal,CRX,"1.08 fold enrichment (6-mer frequency, TF over GST control)"
same,binding signal,ELF5,"1.17 fold enrichment (6-mer frequency, TF over GST control)"
CAGTTC,binding signal,SPI1,"1.08 fold enrichment (6-mer frequency, TF over GST control)"
same,binding signal,ELF5,"1 fold enrichment (6-mer frequency, TF over GST control)"
GTCCGG,binding signal,FEV,"1.15 fold enrichment (6-mer frequency, TF over GST control)"
same,binding signal,ELF5,"1.06 fold enrichment (6-mer frequency, TF over GST control)"
GAAACC,binding signal,FEV,"1.08 fold enrichment (6-mer frequency, TF over GST control)"
same,binding signal,ETV2,"1.06 fold enrichment (6-mer frequency, TF over GST control)"
same,binding signal,ELF5,"1.03 fold enrichment (6-mer frequency, TF over GST control)"
GTGCCC,binding signal,SPI1,"1.07 fold enrichment (6-mer frequency, TF over GST control)"
same,binding signal,FEV,"1 fold enrichment (6-mer frequency, TF over GST control)"
AGCGTC,binding signal,SPI1,"1.06 fold enrichment (6-mer frequency, TF over GST control)"
same,binding signal,FEV,"1.04 fold enrichment (6-mer frequency, TF over GST control)"
same,binding signal,ELF5,"1.04 fold enrichment (6-mer frequency, TF over GST control)"
AGTACC,binding signal,SPI1,"1.03 fold enrichment (6-mer frequency, TF over GST control)"
same,binding signal,ETV2,"1.03 fold enrichment (6-mer frequency, TF over GST control)"
same,binding signal,ELF5,"1.02 fold enrichment (6-mer frequency, TF over GST control)"
ATAGGC,binding signal,FEV,"1.07 fold enrichment (6-mer frequency, TF over GST control)"
same,binding signal,CRX,"1.14 fold enrichment (6-mer frequency, TF over GST control)"
GTACCA,binding signal,SPI1,"1.11 fold enrichment (6-mer frequency, TF over GST control)"
same,binding signal,FEV,"1.01 fold enrichment (6-mer frequency, TF over GST control)"
TGGTCG,binding signal,ETV2,"1.08 fold enrichment (6-mer frequency, TF over GST control)"
TGAAGA,binding signal,FLI1,"1 fold enrichment (6-mer frequency, TF over GST control)"
same,binding signal,HSF1,"1.09 fold enrichment (6-mer frequency, TF over GST control)"
same,binding signal,CRX,"1 fold enrichment (6-mer frequency, TF over GST control)"
TAGACT,binding signal,FLI1,"1.03 fold enrichment (6-mer frequency, TF over GST control)"
same,binding signal,SPI1,"1 fold enrichment (6-mer frequency, TF over GST control)"
same,binding signal,HSF1,"1.32 fold enrichment (6-mer frequency, TF over GST control)"
same,binding signal,CRX,"1.27 fold enrichment (6-mer frequency, TF over GST control)"
TAAGGG,binding signal,FLI1,"1.01 fold enrichment (6-mer frequency, TF over GST control)"
same,binding signal,FEV,"1 fold enrichment (6-mer frequency, TF over GST control)"
same,binding signal,HSF1,"1.12 fold enrichment (6-mer frequency, TF over GST control)"
same,binding signal,CRX,"1.49 fold enrichment (6-mer frequency, TF over GST control)"
same,binding signal,ELF5,"1.06 fold enrichment (6-mer frequency, TF over GST control)"
TAAAGG,binding signal,FLI1,"1.04 fold enrichment (6-mer frequency, TF over GST control)"
same,binding signal,SPI1,"1.03 fold enrichment (6-mer frequency, TF over GST control)"
same,binding signal,FEV,"1.02 fold enrichment (6-mer frequency, TF over GST control)"
same,binding signal,HSF1,"1.15 fold enrichment (6-mer frequency, TF over GST control)"
same,binding signal,CRX,"1.56 fold enrichment (6-mer frequency, TF over GST control)"
same,binding signal,ELF5,"1.1 fold enrichment (6-mer frequency, TF over GST control)"
CGTCTG,binding signal,FLI1,"1.13 fold enrichment (6-mer frequency, TF over GST control)"
same,binding signal,SPI1,"1.06 fold enrichment (6-mer frequency, TF over GST control)"
same,binding signal,FEV,"1.03 fold enrichment (6-mer frequency, TF over GST control)"
same,binding signal,HSF1,"1.01 fold enrichment (6-mer frequency, TF over GST control)"
same,binding signal,ETV2,"1.23 fold enrichment (6-mer frequency, TF over GST control)"
GCTAAG,binding signal,FLI1,"1.13 fold enrichment (6-mer frequency, TF over GST control)"
same,binding signal,HSF1,"1.13 fold enrichment (6-mer frequency, TF over GST control)"
same,binding signal,ETV2,"1.07 fold enrichment (6-mer frequency, TF over GST control)"
same,binding signal,CRX,"1.75 fold enrichment (6-mer frequency, TF over GST control)"
same,binding signal,ELF5,"1.01 fold enrichment (6-mer frequency, TF over GST control)"
TTAAGA,binding signal,FLI1,"1.05 fold enrichment (6-mer frequency, TF over GST control)"
same,binding signal,SPI1,"1.03 fold enrichment (6-mer frequency, TF over GST control)"
same,binding signal,FEV,"1.01 fold enrichment (6-mer frequency, TF over GST control)"
same,binding signal,HSF1,"1.95 fold enrichment (6-mer frequency, TF over GST control)"
same,binding signal,ETV2,"1.15 fold enrichment (6-mer frequency, TF over GST control)"
same,binding signal,CRX,"2.97 fold enrichment (6-mer frequency, TF over GST control)"
CATGCG,binding signal,FLI1,"1.01 fold enrichment (6-mer frequency, TF over GST control)"
same,binding signal,HSF1,"1.07 fold enrichment (6-mer frequency, TF over GST control)"
same,binding signal,ETV2,"1 fold enrichment (6-mer frequency, TF over GST control)"
ACCTAG,binding signal,FLI1,"1.01 fold enrichment (6-mer frequency, TF over GST control)"
same,binding signal,SPI1,"1.02 fold enrichment (6-mer frequency, TF over GST control)"
same,binding signal,FEV,"1.03 fold enrichment (6-mer frequency, TF over GST control)"
same,binding signal,HSF1,"1.21 fold enrichment (6-mer frequency, TF over GST control)"
